Cruzain inh Det – blocks cruzain activity in presence of Triton detergent. P25779. purified cruzain, Z-FR-AMC fluorescence, 0.01% Triton. Potency, µM, hits mostly inhibitors. 200,000 tested, 0.43% active. AID 1478; also: nearly all actives have a fitted effect of over 40% in size
Target sequence (P25779 123-467 limits assumed): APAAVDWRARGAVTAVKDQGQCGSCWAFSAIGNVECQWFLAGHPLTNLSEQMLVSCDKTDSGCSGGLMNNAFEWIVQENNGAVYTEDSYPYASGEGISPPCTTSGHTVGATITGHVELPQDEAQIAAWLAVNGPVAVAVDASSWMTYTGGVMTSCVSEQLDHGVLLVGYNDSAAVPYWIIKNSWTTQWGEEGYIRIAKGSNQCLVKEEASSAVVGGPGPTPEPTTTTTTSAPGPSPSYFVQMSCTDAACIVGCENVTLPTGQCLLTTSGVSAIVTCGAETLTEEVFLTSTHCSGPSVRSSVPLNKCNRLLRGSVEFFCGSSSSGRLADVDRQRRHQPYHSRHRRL
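Enzyme 1.5 nM, Z-FR-AMC 2 uM, NaOAc 100 mM pH 5.5, DTT 5 mM, Triton X-100 0.01%; 15 min RT compound preincubation; kinetic ex360/em450, 60 s delta.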
Cruzain noTriton – blocks cruzain activity in detergent-free assay; purified cruzain, Z-FR-AMC fluorescence, no detergent; Potency, µM, hits mostly inhibitors; 200,000 tested, 2.3% active; also: nearly all actives have a fitted effect of over 40% in size
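Detergent-free condition (0.00005% Triton X-100) in acetate buffer pH 5.5 with DTT. 1.5 nM enzyme and compound were pre-mixed 15 min, then 2 uM Z-FR-AMC substrate added; reaction progress from fluorescence change between first and third reads (60 s).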
Hits are given with their value; i = inactive; ? = inconclusive. Compounds with a hit are over-represented: about 2.6% of the library has one in this group of screens. Calls follow the shape of the dose curve; as a rule, active = well fitted curve in the direction sought with a large enough effect; inconclusive = small, poorly fitted or top-dose-only effect, or another doubt; inactive = no such curve, though single readings can be large; an effect the other way counts as inactive or inconclusive.

SMILES | Cruzain inh Det | Cruzain noTriton
CCOC(=O)N/N=C/c1ccc(N2CCOCC2)s1 | i | i
COc1ccc(-c2cc(-c3ccccc3)nc(SCC(=O)Nc3ncc(C)s3)c2C#N)cc1 | i | 7.9µM
COc1ccc(CC(=O)Nc2nnc(-c3cccc([N+](=O)[O-])c3)s2)cc1 | i | ?
COc1cc2c(cc1NC(=O)c1cccc([N+](=O)[O-])c1)oc1ccccc12 | i | 15.8µM
CC1CCN(c2ccc(-c3cccc(NS(=O)(=O)c4ccc(F)cc4F)c3)nn2)CC1 | i | i
O=c1oc2cc(OCc3ccc([N+](=O)[O-])cc3)ccc2c2c1CCCC2 | i | 13µM
O=c1cc(N2CCN(c3ccccc3F)CC2)[nH]c(=O)n1-c1ccc(Br)cc1 | i | 25µM
COCCNC(=O)c1ccc2c(c1)N(Cc1cc(C)ccc1C)C(=O)c1ccccc1S2=O (stereo not drawn) | i | ?
Cc1ccc(CNC(=O)c2cc3c(=O)n4cccc(C)c4nc3n(CC3CCCO3)c2=N)cc1 (stereo not drawn) | i | ?
Cc1oc2ccc(O)c(CN3CCCC(C)C3)c2c1C(=O)Nc1ccccc1 (stereo not drawn) | i | i
O=C(Cc1cn2ccsc2n1)Nc1cccc2cnccc12 | ? | 12.6µM
Fc1ccc(CNc2ncnc3onc(-c4ccc(F)cc4)c23)cc1 | i | i
O=C1/C(=C/c2cccs2)SC(=S)N1c1ccccc1 | i | ?
Cc1nc(NC(=O)CC(C)C)sc1-c1csc(Nc2ccc(Cl)cc2)n1 | i | 13µM
O=c1c(CCc2ccccc2)nc2cnc(N3CCOCC3)nc2n1-c1ccccc1 | i | i
COCCNC(=O)CCn1c(=O)[nH]c2cc(OC)c(OC)cc2c1=O | i | i
Cc1cccc(Nc2nc(N)c([N+](=O)[O-])c(N3CCC(C)CC3)n2)c1 | i | i
COc1cc(NC(=O)C2CCN(S(=O)(=O)c3c(C)noc3/C=C/c3ccccc3F)CC2)cc(OC)c1OC | i | ?
CC(=O)c1ccc(-c2nc3ccccc3n2C)o1 | i | 16µM
CN1[C@@H]2CC[C@H]1CC(OC(=O)[C@@H](CO)c1ccccc1)C2 (stereo partly drawn) | i | i
COc1ccc(S(=O)(=O)NCCC(C)C)cc1OC | i | i
Cc1ccc2c(c1)N(CCC(=O)NCc1ccccc1Cl)C(=O)CO2 | i | i
COc1cccc(N2CC(C(=O)Nc3nnc(SCC(=O)c4ccccc4)s3)CC2=O)c1 (stereo not drawn) | i | i
COc1ccc(-c2oc(NC(C)=O)c(C#N)c2-c2ccc(OC)cc2)cc1 | i | i
CCOC(=O)c1ccc(NC(=O)Cn2ncc3c(C)n(Cc4ccccc4F)c(C)c3c2=O)cc1 | i | i
SMILES | Cruzain inh Det | Cruzain noTriton
COc1ccc(-c2cc(C(=O)OCC(=O)c3cccc([N+](=O)[O-])c3)c3cc(C)ccc3n2)cc1 | i | 10µM
Cc1csc(NC(=O)CSc2ncnc3c2cnn3-c2ccccc2Cl)n1 | i | i
O=C(N/N=C/C=C\c1ccccc1[N+](=O)[O-])c1cc(-c2ccc3ccccc3c2)n[nH]1 | i | 7.94µM
Cc1cccc(N2CCN(C(=O)c3ccc(NC(=O)c4nsc5ccccc45)cc3)CC2)c1C | i | i
Nc1nnc(SCC(=O)c2ccc3ccccc3c2)s1 | i | 31.6µM
CN(C)c1ccc(CNC(=O)CN2C(=O)C3CCCCN3c3ccc(C(=O)N4CCCC4)cc32)cc1 (stereo not drawn) | i | i
CC(=O)c1nnn(-c2nc(N)nc(N(c3ccccc3)c3ccccc3)n2)c1C | i | ?
CCCN(CCC)S(=O)(=O)c1ccc(C(=O)NNc2nc(-c3ccccc3)c3cc(Br)ccc3n2)cc1 | i | 10µM
CCCCSc1nc2c(cnn2-c2ccc(F)cc2)c(=O)[nH]1 | i | i
CN1CCN(C(=S)Nc2ccc(Cl)cc2Cl)CC1 | i | 1.6µM
COc1ccc(-n2c(C)cc(-c3csc(N)n3)c2C)cc1 | i | 20µM
CCC1CCc2nc3sc(C(=O)Nc4ccc(C)cc4C)c(N)c3cc2C1 (stereo not drawn) | i | i
CCn1c(C)cc(/C=C2/NC(=O)N(Cc3ccccc3F)C2=O)c1C | i | ?
Cc1ccc(Cl)cc1Nc1sc(C(=O)c2ccccc2)c(N)c1S(=O)(=O)c1ccccc1 | i | ?
c1ccc(-c2nc(CSc3nnnn3-c3ccccc3)cs2)cc1 | i | i
CC(=O)NCCC(=O)Nc1sc2c(c1-c1nc3ccccc3[nH]1)CCCC2 | i | i
CCC(C(=O)N1CCN(c2cc(Cl)ccc2C)CC1)n1nc(C)c2sc3ccccc3c2c1=O (stereo not drawn) | i | i
O=C(CCCN1C(=O)/C(=C/c2cccc(Br)c2)SC1=S)Nc1ccccn1 | i | 25µM
Clc1ccc(C2=C3CCCCn4c(-c5ccccc5)c[n+](c43)C2)cc1 | i | ?
COc1ccc(-c2cc(=O)oc3cc(OC(=O)C4CCCCC4)c(Cl)cc23)cc1 | i | 6.3µM
COc1cccc(-n2c(SCC(=O)Nc3ccc4c(c3)OCO4)nc3c([nH]c4ccccc43)c2=O)c1 | i | 16µM
CCOC(=O)c1c(C)[nH]c(CCC(=O)Nc2ccccc2C(=O)OC)c1C | i | i
Cn1ncc(C(=O)N2CCN(c3ccccc3)CC2)c1C1CCN(C(=O)OC(C)(C)C)CC1 | i | ?
O=C(Nc1cc(F)ccc1F)C1COc2ccccc2C1 (stereo not drawn) | i | i
COc1ccc(C(=O)Nc2ccc(C(=O)OCC(=O)c3ccccc3)cc2)cc1 | i | 6.31µM
SMILES | Cruzain inh Det | Cruzain noTriton
O=C(N/N=C\c1ccc2c(c1)OCO2)c1ccco1 | i | i
Cc1ccc(NC(=O)c2ccc(-c3ccccc3)s2)cc1 | i | 13µM
COc1ccc(Nc2nc(-c3sc(N)nc3C)cs2)cc1 | 16µM | 16µM
Cc1ccc(Cl)cc1NS(=O)(=O)c1ccc(N2CCCCS2(=O)=O)cc1 | i | i
Cn1cc(S(=O)(=O)N2CCCCCC2)cc1C(=O)Nc1ccc(Cl)c(C(F)(F)F)c1 | i | i
COc1cccc(Nc2ncc3nc(-c4ccccc4)c(=O)n(Cc4cccs4)c3n2)c1 | i | 5µM
O=S(=O)(Nc1ccc2oc3c(c2c1)CCCC3)c1cc(Cl)ccc1Cl | i | 32µM
CCOc1ccc(NC(=O)N(Cc2cn(CC)c3ccccc23)C2CCCCCC2)cc1 | i | i
CCOc1ccc(N/N=C(/C#N)C(N)=O)cc1 | i | i
COc1ccc(NC(=O)CN(C)S(=O)(=O)c2ccc3nc(C)sc3c2)cc1 | i | i
CC12CCC(C(=O)N(CSC(=S)N/N=C\c3ccccc3)C1=O)C2(C)C (stereo not drawn) | i | i
COc1cc(OC)cc(C(=O)Nc2ccc3nc(N4CCCCC4)cc(C)c3c2)c1 | i | i
CCOc1ccc(OCC)c(NC(=O)CCS(=O)(=O)c2ccc(Br)s2)c1 | i | i
CC(=O)N1CCN(S(=O)(=O)c2cccc(C(=O)Nc3nc4c(s3)CCCC4)c2)CC1 | i | ?
Cc1ccc2c(CC(=O)Nc3c(C(=O)c4ccc(F)cc4)oc4ccccc34)coc2c1C | i | i
C/C(=N/NC(N)=S)c1ccccc1[N+](=O)[O-] | 15.8µM | 12.6µM
Cn1c(=O)cc(SCC(=O)N2CCN(c3ccccc3F)CC2)c2cc(Cl)ccc21 | i | i
Cc1sc2ncnc(SCC(=O)N3c4ccccc4Sc4ccc(Cl)cc43)c2c1C | i | 7.94µM
Cc1ccc2c(c1)c1c(c(=O)n(-c3ccccc3)c(=O)n1CC(=O)c1ccc(F)cc1)n2C | i | i
Cc1ccc(C)c(CN2C(=O)c3ccccc3S(=O)(=O)c3ccc(C(=O)N4CCCC4)cc32)c1 | i | ?

Compound activity (PubChem)
